# Data published in PubChem BioAssay (EPA / NIEHS).
# Results filed as inconclusive are left out. Activity calls are given as the source filed them. The calls were made as follows: active = hit-call score of the fitted dose curve at least 0.9, where 1 is the maximum; inconclusive = response in the unintended direction; inactive = score below 0.9.
# Experiments:
# [1] = biological target: guinea pig Bradykinin Receptor B2 (BK2), BDKRB2 (gene 100135486) (UniProt O70526); assay: NVS_GPCR_gBK2: NovaScreen (NVS) G Protein-Coupled Receptor Assay for guinea pig Bradykinin Receptor B2 (BK2) (AID 2283292)
# In short: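 Radioligand displacement on guinea pig ileum membranes for 1 h, read by filter-based scintillation counting; loss of signal relative to DMSO. Compounds were screened in duplicate at 25 uM, and those passing the threshold were retested in concentration-response up to 50 uM.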
# [2] = biological target: mouse Cholecystokinin, CCK2 Receptor (CCKB), Cckbr (gene 12426) (UniProt P56481); assay: NVS_GPCR_mCKKBCentral: NovaScreen (NVS) G Protein-Coupled Receptor Assay for mouse Cholecystokinin, CCK2 Receptor (CCKB) (AID 2283293)
# In short: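 Radioligand displacement binding on mouse forebrain membranes, 2 h exposure, filter-based scintillation counting. Primary screen in duplicate at 25 uM; actives (e.g. ≥30% inhibition) retested in concentration-response up to 50 uM; loss of binding signal relative to DMSO.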
# Sequence of guinea pig Bradykinin Receptor B2 (BK2), BDKRB2 (gene 100135486) (O70526 whole entry, looked up): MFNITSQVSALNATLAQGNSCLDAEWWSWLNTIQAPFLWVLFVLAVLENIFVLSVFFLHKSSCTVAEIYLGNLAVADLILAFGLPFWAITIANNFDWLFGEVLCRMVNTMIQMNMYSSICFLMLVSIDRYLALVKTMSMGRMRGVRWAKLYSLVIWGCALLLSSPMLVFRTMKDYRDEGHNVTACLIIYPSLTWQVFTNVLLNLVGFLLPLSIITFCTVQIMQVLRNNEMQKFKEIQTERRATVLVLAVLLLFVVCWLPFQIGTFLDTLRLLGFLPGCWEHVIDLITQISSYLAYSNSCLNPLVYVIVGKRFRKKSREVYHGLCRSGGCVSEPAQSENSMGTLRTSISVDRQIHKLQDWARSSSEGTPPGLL
# Sequence of mouse Cholecystokinin, CCK2 Receptor (CCKB), Cckbr (gene 12426) (P56481 whole entry, looked up): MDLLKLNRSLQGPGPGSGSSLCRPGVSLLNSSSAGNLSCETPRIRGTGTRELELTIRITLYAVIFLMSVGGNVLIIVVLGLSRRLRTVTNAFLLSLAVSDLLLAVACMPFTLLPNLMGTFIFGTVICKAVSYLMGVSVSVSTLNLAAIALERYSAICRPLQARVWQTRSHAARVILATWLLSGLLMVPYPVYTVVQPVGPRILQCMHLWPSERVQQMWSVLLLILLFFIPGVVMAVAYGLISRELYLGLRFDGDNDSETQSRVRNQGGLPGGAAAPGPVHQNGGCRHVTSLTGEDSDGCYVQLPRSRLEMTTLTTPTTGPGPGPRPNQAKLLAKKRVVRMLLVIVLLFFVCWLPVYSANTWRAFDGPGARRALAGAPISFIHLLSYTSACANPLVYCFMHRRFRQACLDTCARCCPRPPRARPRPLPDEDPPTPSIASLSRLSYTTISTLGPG
SMILES,outcome [1],AC50 [2]
Cc1cn([C@H]2C=C[C@@H](CO)O2)c(=O)[nH]c1=O,inactive,–
CCN(CC)CCOc1ccc(C(=C(Cl)c2ccccc2)c2ccccc2)cc1,inactive,–
CCC(C)N(C)C(=O)c1cc2ccccc2c(-c2ccccc2Cl)n1 (centres undefined),–,2.61 µM (active)
CCCCc1nc2cccnc2n1Cc1ccc(-c2ccccc2-c2nnn[nH]2)cc1,–,15.4 µM (active)
